# Data reported in PubChem BioAssay (NCATS).
# A number with no mark means an inactive call. Inconclusive results are not listed. A call without a number means that no potency is given here. Activity calls are given as the source filed them. Unless noted, the call rests on the fitted dose curve; in most records, active means well fitted curve in the direction sought with a large enough effect; inconclusive means small, poorly fitted or top-dose-only effect, or another doubt; inactive means no such curve, though single readings can be large; an effect the other way counts as inactive or inconclusive.
# Key:
# [1] = qHTS Assay for Identification of Small Molecule Agonists for Hypoxia Response Element Signaling Pathway (AID 914; active means well fitted activation curve with a large enough effect in the signal ratio, with a control signal flat, not every such curve was filed as active; the % refers to the signal ratio); conditions: ME-180 (cervical carcinoma) HRE-bla reporter, beta-lactamase ratio, CoCl2, 17 h; active compounds read high
# Procedure, shortened: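 HRE-bla ME-180 cells with beta-lactamase reporter under hypoxia response element, compounds with EC50 CoCl2 for 17 hours at 37 C. CCF4 substrate, 460nm/530nm emission ratio gave %Activity; AC50 from titration series.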
# [2] = qHTS Assay for Identification of Small Molecule Antagonists for Thrombopoietin (TPO) Signaling Pathway (AID 918); conditions: TPO-dependent cell signaling reporter, antagonist mode; further: potency means the concentration at half of the fitted maximal effect; nearly all actives have a fitted effect of over 60% in size
# Procedure, shortened: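 Murine Ba/F3 cells expressing human TPO receptor and a Glycoprotein IIb promoter-luciferase reporter, IL-3-starved overnight, treated with compound plus TPO at EC50 (26 pM final). After 24 h at 37 C, luminescence read to detect inhibitors.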
# [3] = Cell Viability - LYMP2-001 (AID 921); conditions: LYMP2-001 lymphoblastoid cell viability; series mostly up to 92.2 µM; further: nearly all actives have a fitted effect of over 70% in size
# Procedure, shortened: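 qHTS, 1536-well; lymphoblastoid cells, 24 hr compound, 37 C; ATP by CellTiter-Glo, 30 min RT; luminescence; Hill-fit AC50.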
# [4] = target: Muscarinic acetylcholine receptor M1 (Rattus norvegicus) (UniProt P08482); test: qHTS Assay for Antagonists of Acetylcholine Muscarinic M1 Receptor: Measurement of IP-One Response (AID 944); conditions: CHO-M1 cells, IP-One HTRF, antagonist mode; series mostly up to 46.1 µM; further: nearly all actives have a fitted effect of over 75% in size; further: potency means the concentration at half of the fitted maximal effect
# Procedure, shortened: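 CHO cells stably expressing rat M1, pretreated 10 min with compound, then stimulated 30 min with carbachol at EC80 (200 nM) in LiCl-containing buffer pH 7.4; IP1 accumulation read by HTRF competition (665/620 nm).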
# [5] = Cell Viability - LYMP1-002 - Assay at 16 hr (AID 948); conditions: LYMP1-002 lymphoblastoid cell viability; series mostly up to 92.2 µM
# Procedure, shortened: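 Acute cytotoxicity is scored as a concentration-dependent fall in intracellular ATP in a human lymphoblastoid line (LYMP1-002) after 16 hr compound exposure at 37 C, measured by luciferase luminescence.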
# [6] = target: Pyruvate kinase PKM (Homo sapiens) (UniProt P14618); test: qHTS Assay for Activators of Human Muscle Pyruvate Kinase (AID 954; active means well fitted curve in the direction sought with a large enough effect, not every such curve was filed as active); conditions: purified human muscle pyruvate kinase, luciferase-coupled luminescence, 1 h; series mostly up to 57.5 µM
# Procedure, shortened: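 Purified human PKM2 (0.1 nM) with 0.5 mM PEP (Km) and 0.1 mM ADP in 50 mM imidazole pH 7.2, KCl, MgCl2, 1 h at room temperature; ATP formed read by coupled luciferase luminescence. Normalized to no-enzyme/110 uM thiadiazolimine inhibition; 0.3 nM enzyme column for activation.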
# [7] = MultiTox-Fluor Cytotoxicity Assay - LYMP1-002 - Dead Cells (AID 960); conditions: LYMP1-002 lymphoblastoid cells, dead-cell protease fluorescence; series mostly up to 46.1 µM; further: potency means the concentration at half of the fitted maximal effect; nearly all actives have a fitted effect of over 60% in size
# Procedure, shortened: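 Human lymphoblastoid LYMP1-002 cells, 2500/well, treated 16 h at 37 C; dead-cell protease cleavage of bis-AAF-R110 read by fluorescence (485/520); normalized to DMSO and 15 uM tetraoctylammonium bromide; AC50 from Hill fit.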
# [8] = MultiTox-Fluor Cytotoxicity Assay - LYMP1-003 - Dead Cells (AID 961); conditions: LYMP1-003 lymphoblastoid cells, dead-cell protease fluorescence; series mostly up to 92.2 µM; further: potency means the concentration at half of the fitted maximal effect; nearly all actives have a fitted effect of over 70% in size
# Procedure, shortened: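 LYMP1-003 human lymphoblastoid cells (2500/well) exposed to compound 16 h at 37 C in complete medium; dead-cell protease read with bis-AAF-R110 fluorescence (Ex/Em 485/520) after 60 min at room temperature. Normalized to DMSO and 15 uM tetraoctylammonium bromide; AC50 from Hill fit.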
# [9] = MultiTox-Fluor Cytotoxicity Assay - LYMP1-003 - Live Cells (AID 962); conditions: LYMP1-003 lymphoblastoid cells, MultiTox-Fluor live-cell protease fluorescence; series mostly up to 92.2 µM;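 further: cytotoxic hits lower the live-cell protease signal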
# Procedure, shortened: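 LYMP1-003 lymphoblastoid cells, 2500/well in complete medium, treated 16 h at 37 C; live-cell protease cleavage of GF-AFC read by fluorescence (Ex/Em 405/510) after 60 min reagent; AC50 from Hill fits of concentration-response.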
# [10] = Cell Viability - LYMP1-003 - Assay at 40 hr (AID 964); conditions: LYMP1-003 lymphoblastoid viability; series mostly up to 92.2 µM; further: potency means the concentration at half of the fitted maximal effect; nearly all actives have a fitted effect of over 60% in size
# Procedure, shortened: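 LYMP1-003 human lymphoblastoid cells, 2500/well, preincubated 5 h at 37 C, then treated with compound for 40 h at 37 C. Intracellular ATP read by CellTiter-Glo luminescence after 30 min at room temperature; AC50 from Hill-equation fits.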
# [11] = qHTS Assay for Identification of Small Molecule Agonists for Thrombopoietin (TPO) Signaling Pathway (AID 917); conditions: TPO signaling pathway reporter cells, agonist qHTS, stimulated with TPO at its EC50; series mostly up to 38.5 µM
# Procedure, shortened: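 We measured Glycoprotein IIb promoter–luciferase output in IL-3-starved Ba/F3 murine cells expressing the human TPO receptor after 24 hrs at 37 C with compounds and 26 pM TPO.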
# [12] = target: Pyruvate kinase (Leishmania mexicana) (UniProt Q27686); test: qHTS Validation Assay for Inhibitors of Leishmania Mexicana Pyruvate Kinase (AID 945); conditions: purified L. mexicana pyruvate kinase, enzyme activity, E451W mutant enzyme; series mostly up to 57.5 µM
# Procedure, shortened: (§1)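 Eight-point qHTS titrations in triplicate, data normalized to DMSO neutral control. Reaction: 0.2 nM LmPYK E451W mutant, 0.5 mM PEP, 0.1 mM ADP, 7 mM MgCl2, pH 7.2, one hour at room temperature; luminescent ATP detection.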
# [13] = target: Pyruvate kinase (Leishmania mexicana) (UniProt Q27686); test: qHTS Validation Assay for Activators of Leishmania Mexicana Pyruvate Kinase (AID 959); conditions: purified L. mexicana pyruvate kinase, enzyme activity; series mostly up to 57.5 µM
# Procedure, shortened: as §1
# [14] = Confirmation and Secondary Assay for Modulators of Hemoglobin Beta Chain Splicing at IVS2 705 locus (AID 930); conditions: HeLa EGFP-705 splicing reporter, GFP fluorescence, 48 h; series mostly up to 46.1 µM;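 further: HeLa cells stably expressing the EGFP-705 splicing reporter; GFP fluorescence per well restored by corrected splicing of the IVS2-705 intron in EGFP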
# Procedure, shortened: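 HeLa cells stably carrying EGFP interrupted by mutant beta-globin intron 2 (IVS2-705) treated 2 days at 37C with compound; 500 nM antisense PNA as control. Correct splicing read as total peak GFP intensity per well by laser-scanning cytometry.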
# Pyruvate kinase (Leishmania mexicana), sequence (Q27686 2-499 E452W): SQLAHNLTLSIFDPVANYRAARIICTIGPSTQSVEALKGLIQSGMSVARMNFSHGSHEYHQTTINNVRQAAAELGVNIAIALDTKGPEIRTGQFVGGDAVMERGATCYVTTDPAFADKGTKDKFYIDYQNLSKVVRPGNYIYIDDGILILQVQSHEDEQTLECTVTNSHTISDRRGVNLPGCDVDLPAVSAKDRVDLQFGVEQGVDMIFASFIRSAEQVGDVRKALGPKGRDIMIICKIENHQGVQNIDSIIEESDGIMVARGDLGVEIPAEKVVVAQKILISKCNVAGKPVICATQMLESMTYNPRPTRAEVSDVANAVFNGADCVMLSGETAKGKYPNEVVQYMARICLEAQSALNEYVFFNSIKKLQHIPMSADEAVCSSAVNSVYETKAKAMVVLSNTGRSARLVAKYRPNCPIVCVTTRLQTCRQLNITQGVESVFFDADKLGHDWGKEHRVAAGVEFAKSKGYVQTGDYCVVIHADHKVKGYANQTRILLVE
# Pyruvate kinase PKM (Homo sapiens), sequence (P14618 whole entry, looked up): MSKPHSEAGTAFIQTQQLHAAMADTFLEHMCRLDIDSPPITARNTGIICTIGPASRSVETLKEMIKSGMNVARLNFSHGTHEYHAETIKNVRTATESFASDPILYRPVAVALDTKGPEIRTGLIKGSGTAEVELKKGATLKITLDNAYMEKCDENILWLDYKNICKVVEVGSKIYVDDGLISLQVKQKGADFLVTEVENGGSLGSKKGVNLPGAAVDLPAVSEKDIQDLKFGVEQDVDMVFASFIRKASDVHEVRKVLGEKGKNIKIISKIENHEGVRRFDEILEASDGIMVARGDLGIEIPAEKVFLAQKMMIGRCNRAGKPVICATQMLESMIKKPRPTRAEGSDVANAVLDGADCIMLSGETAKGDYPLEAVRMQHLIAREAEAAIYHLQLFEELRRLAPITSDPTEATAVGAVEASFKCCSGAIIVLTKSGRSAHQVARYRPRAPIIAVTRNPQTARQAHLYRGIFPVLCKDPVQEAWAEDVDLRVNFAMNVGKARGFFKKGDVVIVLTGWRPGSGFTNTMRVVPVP
# Muscarinic acetylcholine receptor M1 (Rattus norvegicus), sequence (P08482 whole entry, looked up): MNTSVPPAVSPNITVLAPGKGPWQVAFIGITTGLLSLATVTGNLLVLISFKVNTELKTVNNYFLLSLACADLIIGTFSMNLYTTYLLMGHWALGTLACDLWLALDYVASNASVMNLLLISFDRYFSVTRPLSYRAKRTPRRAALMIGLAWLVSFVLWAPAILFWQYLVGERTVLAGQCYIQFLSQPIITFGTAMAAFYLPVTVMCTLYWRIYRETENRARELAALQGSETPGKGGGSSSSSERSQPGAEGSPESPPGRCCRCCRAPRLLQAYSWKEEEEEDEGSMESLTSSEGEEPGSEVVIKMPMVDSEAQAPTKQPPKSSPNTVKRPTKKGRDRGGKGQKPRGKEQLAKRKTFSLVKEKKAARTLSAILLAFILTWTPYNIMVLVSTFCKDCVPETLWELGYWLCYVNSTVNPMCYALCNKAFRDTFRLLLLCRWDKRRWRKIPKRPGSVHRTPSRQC
smiles,measurement,setting,value
COCCCC/C(=N\OCCN)c1ccc(C(F)(F)F)cc1,activation,[1],24.7%
COC(=O)[C@H]1[C@H]2C[C@@H]3c4[nH]c5cc(OC)ccc5c4CCN3C[C@H]2C[C@@H](OC(=O)c2cc(OC)c(OC)c(OC)c2)[C@@H]1OC,Potency,[2],31.6 µM (active)
same,outcome,[3],inactive
same,Potency,[4],8.91 µM (active)
same,outcome,[5],inactive
same,outcome,[6],inactive
same,Potency,[7],31.6 µM (active)
same,Potency,[8],50.1 µM (active)
same,outcome,[9],inactive
same,Potency,[10],39.8 µM (active)
CCc1c(C)[nH]c2c1C(=O)C(CN1CCOCC1)CC2 (centres undefined),outcome,[11],inactive
same,Potency,[4],inactive
same,Potency,[12],inactive
same,outcome,[6],inactive
Nc1nc(N)c2nc(-c3ccccc3)c(N)nc2n1,outcome,[13],inactive
C#CCN(C)CCCOc1ccc(Cl)cc1Cl,outcome,[6],inactive
CN(C)C(=O)Oc1ccc[n+](C)c1,outcome,[14],inactive
same,outcome,[6],inactive
NCCCNCCSP(=O)(O)O,outcome,[6],inactive
CC1=NS(=O)(=O)c2cc(Cl)ccc2N1,outcome,[14],inactive
same,Potency,[12],inactive
same,outcome,[6],inactive
CCN1CCc2nc(N)oc2CC1,Potency,[12],inactive
same,outcome,[6],inactive
C[N+](C)(C)CCOC(=O)CCC(=O)OCC[N+](C)(C)C,outcome,[6],inactive
CCCCNc1c(C(=O)OCC)c(C)nc2c1cnn2CC,Potency,[4],inactive
same,Potency,[12],inactive
same,outcome,[6],inactive
C[C@]12CCC(=O)C=C1CC[C@@H]1[C@@H]2CC[C@@]2(C)[C@H]1CC[C@]2(O)C(=O)CO,outcome,[6],inactive
